Screening data: PubChem, National Center for Advancing Translational Sciences (NCATS)
ERG Ets-DNA blk: inhibitors of human ERG Ets domain-DNA interaction | fluorescence polarization, His-ERG Ets domain / labelled DNA | Potency, µM (doses to about 76.9 µM), usual class: inhibitors | 0.028% of 370,000 active | AID 624246; active = well fitted inhibition curve with a large enough effect in the polarisation, with a control signal flat; inconclusive = small, poorly fitted or top-dose-only effect, or effect the other way, or a change in a side signal; inactive = no such curve, though single readings can be large or run the other way; the % refers to the polarisation;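 also: polarization taken with two DNA probes labelled with fluorescein and Texas red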
Target sequence (P11308 whole entry, looked up, the tested form may be a part): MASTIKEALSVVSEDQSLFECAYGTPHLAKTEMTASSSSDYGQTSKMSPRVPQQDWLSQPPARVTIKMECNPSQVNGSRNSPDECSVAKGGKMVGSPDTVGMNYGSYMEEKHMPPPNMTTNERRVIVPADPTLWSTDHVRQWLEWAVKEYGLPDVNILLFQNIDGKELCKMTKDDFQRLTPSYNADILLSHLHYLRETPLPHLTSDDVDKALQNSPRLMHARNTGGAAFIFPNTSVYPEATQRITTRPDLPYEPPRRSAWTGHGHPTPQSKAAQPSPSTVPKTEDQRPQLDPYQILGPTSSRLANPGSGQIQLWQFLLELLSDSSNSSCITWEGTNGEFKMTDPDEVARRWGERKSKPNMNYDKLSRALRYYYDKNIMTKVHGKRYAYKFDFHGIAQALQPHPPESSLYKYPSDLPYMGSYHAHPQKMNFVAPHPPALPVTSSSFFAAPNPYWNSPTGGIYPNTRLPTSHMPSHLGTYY
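His-tagged ERG Ets domain (1 uM in the protein solution; 300mM KCl, 50mM Tris-HCl, 1mM EDTA, 1mM DTT, pH 7.5) received compound, then a probe mix of 5 nM fluorescein-DNA and 100nM Texas-615-DNA. Fluorescence polarization was read for both dyes.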
Giardia killer: Giardia lamblia killing; Giardia lamblia trophozoite viability; activity change, % at 7.66 µM, hits read low; 0.15% of 340,000 active; in the data active = activity change below about -80%; inconclusive = between about -30% and that limit;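 also: parasites exposed to compound for two days anaerobically before the ATP read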
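Viability, read as ATP luminescence: trophozoites at 100 cells/well, compound added, 48 hrs anaerobic at 37 deg C, then 15-30 min room-temperature development before reading.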
VP16 counter: Gal4-VP16 reporter inhibition counter-screen. Drosophila S2 Gal4-VP16 UAS-luciferase, luminescence, 20 h. Potency, µM (highest dose often 53.6 µM), actives largely listed as inhibitors. 3.5% of 310,000 active. AID 2546;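 also: Gal4-VP16 expression switched on by copper sulfate through the metallothionein promoter; nearly all actives have a fitted effect of over 50% in size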
Integrin act MD: integrin-mediated muscular dystrophy alleviation activation; 0.064% of 350,000 active; Potency, µM (series often up to 38.3 µM), hits mostly activators; alpha7betagal myoblasts, beta-gal FDG fluorescence, 48 h; AID 624291; also: nearly all actives have a fitted effect of over 60% in size
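Alpha7betagal+/- myoblasts (passage 13) were plated 16-24 hr, then exposed to compounds (1:260 dilution of DMSO stock) for 48 hours at 37C. After MPER lysis, β-galactosidase reporter activity was read as FDG fluorescence (ex 480/em 540) after 30 minutes.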
RORg inh: inhibitors of mouse ROR gamma transcriptional activity; AID 2551; Potency, µM (doses to about 53.6 µM), usual class: inhibitors; P51450; Drosophila S2 Gal4-RORgamma UAS-luciferase reporter, 20 h; 5.4% of 310,000 active; also: nearly all actives have a fitted effect of over 60% in size
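Read-out: Photinus luciferase luminescence; inhibitors lower reporter signal. Insect Schneider cells with Gal4-ROR gamma fusion under metallothionein promoter, UAS reporter; 700 uM final copper sulfate induction, 20 hr, ambient temperature.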
Of the large screens only hits and unclear results are named; the others gave an inactive call. The entries come from a sample that favours hits as a whole. Unless noted, calls follow the shape of the dose curve; as a rule, active = well fitted curve in the direction sought with a large enough effect; inconclusive = small, poorly fitted or top-dose-only effect, or another doubt; inactive = no such curve, though single readings can be large; an effect the other way counts as inactive or inconclusive.

Cc1ccccc1C(=O)NC(=S)Nc1sc2c(c1C#N)CCCC2	VP16 counter 11µM, RORg inh 3.5µM
O=c1c(O)c(-c2ccc3c(c2)OCO3)oc2ccccc12	VP16 counter 11µM, RORg inh 6.3µM
CC(CCCC(C)(C)O)NC(=O)c1cc(COc2ccc3ncccc3c2)on1 (centres undefined)	VP16 counter 5.62µM, RORg inh 7.94µM
NNc1ncnc2c1cnn2-c1ccccc1	VP16 counter inconclusive, Integrin act MD inconclusive, RORg inh 11µM
O=C(CC(=O)c1ccccc1)c1ccccc1	VP16 counter 7.94µM, RORg inh 3.98µM
NC(=S)N/N=C/c1ccccc1OC(=O)/C=C/c1ccccc1	VP16 counter 3.5µM, Integrin act MD inconclusive, RORg inh 3.5µM
O=C(CNS(=O)(=O)c1cccc(Cl)c1)Nc1ccc(-c2nc3ccccc3s2)cc1	VP16 counter 2µM
Cc1ccc(NC(=S)N/N=C/c2c(C)[nH]c3ccccc23)cc1	VP16 counter 4µM, RORg inh 2µM
CC(=O)N1c2ccc(S(=O)(=O)N(C)CC(=O)NCc3ccccc3)cc2CC1C (centres undefined)	none
Cc1cccc(NC(=S)NC2CCCC2)n1	VP16 counter 2.8µM, RORg inh 0.35µM
Cc1cc(-c2cccs2)c(C#N)c(=S)[nH]1	Giardia killer inconclusive, VP16 counter inconclusive, RORg inh 10µM
COc1ccc(C(=O)CC(=O)c2ccc(OC)cc2)cc1	VP16 counter 17.8µM, RORg inh 12.6µM
CCCC(=O)n1nc(-c2cccnc2)nc1NCc1ccccc1	none
COC(=O)C/C=C\[C@@H](C)[C@@H](/C=N\O[C@@H](C)c1cn([C@H]2COC[C@H]2O)nn1)NS(=O)(=O)c1ccc(C)cc1	none (no result: ERG Ets-DNA blk, Giardia killer, Integrin act MD)
COc1ccc(NC(=O)C2CCN(S(=O)(=O)c3c(C)noc3/C=C/c3ccco3)CC2)cc1	none (no result: Giardia killer, VP16 counter, Integrin act MD, RORg inh)
CCOc1ccc(C(C)=O)cc1CSC(=N)N	none
COc1ccccc1CNC(=O)C1CCCC1	none
CC(C)(C)c1csc(NC(=O)c2ccccc2O)n1	VP16 counter 2.5µM, Integrin act MD inconclusive, RORg inh inconclusive
COc1cc(C(=O)/C=C/c2cccnc2)ccc1O	VP16 counter inconclusive, RORg inh 10µM
COc1ccc2nc(C)cc(Sc3nc4ccccc4s3)c2c1	VP16 counter inconclusive, RORg inh 14µM
COc1ccccc1C(c1c(N)n(C)c(=O)n(C)c1=O)C(C)[N+](=O)[O-] (centres undefined)	none
CCOc1cc(N2CCOCC2)c(OCC)cc1NC(=O)Cc1ccccc1	none
Cc1cccc(C(=O)NC(=S)Nc2ccc(N3CCOCC3)cc2)c1	VP16 counter 7.1µM, RORg inh 4µM
Cc1cccc(Nc2nnc(-c3ccc(C(=O)N4C[C@H]5C[C@H](C4)c4cccc(=O)n4C5)cc3)c3ccccc23)c1	RORg inh inconclusive
c1ccc(C(c2ccccc2)N2CCN(c3nc4ccccc4n4cnnc34)CC2)cc1	VP16 counter 13µM
O=C(c1ccco1)N1CCC2(CCN(Cc3cc(C(F)(F)F)cc(C(F)(F)F)c3)CC2)CC1	none (no result: ERG Ets-DNA blk, Giardia killer, Integrin act MD)
CCOC(=O)C1CCN(C(=S)Nc2cccc(C)c2)CC1	VP16 counter inconclusive (no result: ERG Ets-DNA blk)
Cn1nc(-c2ccc(N3CCOCC3)c(NS(=O)(=O)c3ccc(Cl)cc3)c2)c2ccccc2c1=O	RORg inh 10µM
CCOC(=O)c1c[nH]c(=S)n(-c2ccccc2)c1=O	none (no result: VP16 counter, RORg inh)
COC(=O)c1sccc1NC(=S)NCc1ccc(Cl)cc1	VP16 counter 1.3µM, RORg inh 0.79µM
CCOc1ccc(C(=O)Nc2ccc(NC(=O)c3cccs3)cc2)cc1[N+](=O)[O-]	VP16 counter inconclusive, RORg inh 14.1µM
O=C(NC1=NCCS1)C1COc2ccccc2O1 (centres undefined)	VP16 counter 4.47µM, RORg inh 6.31µM
CSc1ccc(/C=C/C(=O)c2ccc(O)cc2)cc1	VP16 counter 1.1µM, RORg inh 0.5µM
CCOC(=O)CCn1cc(F)c(=O)n(Cc2ccccc2)c1=O	none
COc1cccc(/C=N/NC(=O)CSc2cccc3cccnc23)c1	VP16 counter inconclusive, RORg inh 8.9µM
CC(C)(C)c1cc(NCc2ccccn2)n2ncc(-c3ccccc3)c2n1	VP16 counter 1.4µM, RORg inh 0.45µM
Oc1ccc(O)c(C=NNC(=S)NC2CC3CC2C2C=CCC32)c1 (centres undefined)	none (no result: ERG Ets-DNA blk, Giardia killer, VP16 counter, RORg inh)
CCc1nnc(NC(=O)CSc2ncc(-c3ccccc3)[nH]2)s1	VP16 counter inconclusive, RORg inh 6.3µM
COc1ccc(/C=C/C2=CC(C)(C)NC(=S)N2)cc1OC	RORg inh 3.16µM
Cc1ccc(Sc2ccc(NC(=O)CCl)cc2)c(C)c1	VP16 counter 5µM, RORg inh 2.8µM
COc1ccc(C(=O)Nc2ccccc2N2CCOCC2)cc1S(=O)(=O)N1CCOCC1	none (no result: VP16 counter, RORg inh)
O=C(CSc1nnc(COc2ccc(Br)cc2)o1)N1CCOCC1	none
Oc1ccc(-c2csc(Nc3ccccn3)n2)cc1O	VP16 counter 6.3µM, RORg inh 5.6µM
CCc1cc2c(=O)n(CC)c(SC(C)C(=O)Nc3c(C)n(C)n(-c4ccccc4)c3=O)nc2s1 (centres undefined)	none
CCOc1cc(/C=C/c2ccc3cccc([N+](=O)[O-])c3n2)ccc1O	ERG Ets-DNA blk inconclusive
O=C(O)CC(NC(=O)Cc1ccccc1)c1ccccc1 (centres undefined)	none
Cn1c(=O)c2c(nc(CN3CCN(c4ccccc4)CC3)n2CCCc2ccccc2)n(C)c1=O	none (no result: VP16 counter, RORg inh)
C=CCn1c(=S)[nH]c2sc3c(c2c1=O)CCCC3	VP16 counter 0.708µM, Integrin act MD inconclusive, RORg inh 0.398µM
CC(C)(C)c1ccc(CN(Cc2ccco2)c2cnc(S(C)(=O)=O)nc2C(=O)Nc2ccc(F)cc2)cc1	none (no result: Giardia killer, VP16 counter, Integrin act MD, RORg inh)
Cc1cccc(N2CC(c3nc4ccc(C)cc4[nH]3)CC2=O)c1 (centres undefined)	none (no result: Giardia killer, VP16 counter, Integrin act MD, RORg inh)
CCOc1ccc(-c2oc3ccccc3c(=O)c2O)cc1OCC	none (no result: Giardia killer, VP16 counter, Integrin act MD, RORg inh)
COc1ccc(C(=O)N(C)Cc2ccccc2)cc1Br	RORg inh inconclusive (no result: ERG Ets-DNA blk, Giardia killer, Integrin act MD)
O=[N+]([O-])c1ccc(N2CCN(c3ccccc3F)CC2)nc1	Integrin act MD 5.6µM
CC(C)(C)n1nnnc1C(c1ccc(C(F)(F)F)cc1)N(Cc1ccc(F)cc1)Cc1ccco1 (centres undefined)	VP16 counter inconclusive, RORg inh inconclusive
CNc1ccc(-c2nc3ccccc3s2)cc1	VP16 counter inconclusive, RORg inh 1.4µM (no result: ERG Ets-DNA blk, Giardia killer, Integrin act MD)
O=C(/C=C/c1cccnc1)/C=C/c1cccnc1	Giardia killer inconclusive, VP16 counter 5.01µM, RORg inh 5.01µM
COC(=O)CC(NC(=O)c1ccc(C)cc1)c1ccccc1 (centres undefined)	RORg inh 8.91µM (no result: ERG Ets-DNA blk)
O=C(O)c1ccc(-c2ccc(/C=N/Nc3ccc([N+](=O)[O-])cc3)o2)cc1	none
CCc1ccc(NCc2cc3ccc(OC)cc3n(CC(=O)Nc3ccccc3OC)c2=O)cc1	none (no result: Giardia killer, VP16 counter, Integrin act MD, RORg inh)
C#CC(c1ccccc1)(c1ccccc1)n1ccnc1	none (no result: ERG Ets-DNA blk, Giardia killer, VP16 counter, RORg inh)
Cc1ccc(SCC(Cc2ccccc2)N2CCN(C)CCC2=O)cc1 (centres undefined)	none (no result: ERG Ets-DNA blk, Integrin act MD)
CN(C)S(=O)(=O)c1cccc(N=C2NN=C(c3ccccc3)CS2)c1	VP16 counter 15.8µM, RORg inh inconclusive
